What is called % inhibition is the drop in the measured response relative to a control, in per cent.

SMILES strings stand for the structures. Hit rate of the full screen: of about 4,400 compounds, about 390 (8.9%) showed an effect of 50% or more. The list comes from a sample in which strong results are over-represented; it also holds similar structures and randomly drawn compounds.

The test system of the assay is Trypanosoma brucei. Put plainly: DNDI: Inhibition of Human African Trypanosomiasis, SBRI 427, in vitro at 2 ug.mL-1. The format is functional.
As for `Cc1ccc(Oc2ncccc2/C(=N/O)NCc2cccnc2)c2c1CCC2`, the “% inhibition” value was found to be 6%.
As for `CC1CN(Cc2coc(-c3ccc(Cl)cc3Cl)n2)CC(C)O1` (stereo not given), the “% inhibition” value is given as 14%.
For `N/C(=N\O)c1ccc(Oc2ccc3ccccc3c2)nc1` the value was 12%.
Regarding `COc1ccc(CN/C(=N\O)c2cccnc2Oc2ccccc2)cc1`, the “% inhibition” value is listed as 14%.
For `C[C@@H]1C(NCc2coc(-c3cccs3)n2)C[C@H]2C[C@@H]1C2(C)C` (stereo not given in full) the value was 62%; for `Cc1ccc(/C(=N/O)NCc2ccccc2F)c(Oc2cc(Cl)ccc2Cl)n1`, 81%; for `CCC(CC)N/C(=N\O)c1cccnc1Oc1ccc(F)cc1`, 96%.
For the compound `Cc1cc(C)cc(Oc2ccc(/C(=N/O)NC3CCN(Cc4ccccc4)C3)cn2)c1` (stereo not given), the “% inhibition” value was -11%.
The value for `COc1ccc(Oc2cc(/C(=N/O)NCc3ccccc3C)ccn2)cc1` was 21%; that for `N/C(=N\O)c1cccnc1OCc1ccccc1` was 9%.
Consider `O/N=C(\NCc1cccnc1)c1cccnc1Oc1ccccc1`, for which the “% inhibition” value came to 8%.
For `Cc1cc(N)nn1Cc1coc(-c2cccc3ccccc23)n1`, the “% inhibition” value was determined as 25%.
On to `COc1ccc(-c2nc(CNC3CCN(Cc4ccccc4)C3)co2)cc1` (stereo not given), for which the “% inhibition” value was 12%.
For `N/C(=N\O)c1cccnc1Oc1ccc(Cl)cc1` the value was 59%; for `CCCCCCC(C)NCc1coc(-c2ccc(OC)cc2)n1` (stereo not given), 65%.
For the compound `Oc1ccc(-c2nc(CN3CCN(Cc4ccccc4)CC3)co2)cc1`, the “% inhibition” value is 18%.
Turning to `CCOc1ccccc1-c1nc(CNCc2ccc(C)o2)co1`, the “% inhibition” value is on record as 18%.
`CCC(CC)CNCc1coc(-c2cccc(F)c2)n1`: the “% inhibition” value is 18%.
`Clc1ccc(-c2nc(Cn3cnc(-c4ccccc4)c3)co2)c(Cl)c1`: the “% inhibition” value is listed as 7%.
The value for `CCOc1ccccc1CN/C(=N\O)c1cccnc1Oc1ccc(OC)cc1` was 98%.
On to `Cc1ccc(Oc2ccc(/C(=N/O)NCc3cccs3)cn2)c(C)c1`, for which the “% inhibition” value amounted to 21%.
Regarding `COc1ccc(Oc2ncccc2/C(=N/O)NCc2cccs2)cc1`, the “% inhibition” value is recorded as 37%.
Regarding `Cc1ccc(/C(=N/O)N2CCN(c3ccc(F)cc3)CC2)c(OCc2ccccc2F)n1`, the “% inhibition” value was found to be 7%.
Consider `CCOc1ccccc1-c1nc(CN2CCC=N2)co1`, for which the “% inhibition” value was -3%.
In the case of `CCCC(CCC)NCc1coc(-c2ccccc2OCC)n1`, the “% inhibition” value worked out at 98%.
Take `CCN(CC)Cc1coc(-c2cccc(OC)c2)n1`: the “% inhibition” value was 11%.
On to `Cc1ccc(/C(=N/O)N2CCC=N2)c(Oc2cccc(F)c2)n1`, for which the “% inhibition” value turned out to be 21%.
For `CCOc1ccccc1-c1nc(CNC2CCN(Cc3ccccc3)C2)co1` (stereo not given), the “% inhibition” value was 6%.
For `Cc1ccc(Oc2ncccc2/C(=N/O)NC(C)C)c2c1CCC2`, the “% inhibition” value is listed as 8%.
Regarding `COc1cc2c(cc1OC)C(C(C)C)N(Cc1coc(-c3ccccc3Cl)n1)CC2` (stereo not given), the “% inhibition” value is 3%.
The value for `O/N=C(\NCC1CCCCC1)c1cccnc1Oc1ccc(Cl)cc1` was 98%.
For `CCc1ccc(Oc2ccc(/C(=N/O)NC3CCCC3)cn2)cc1` the value was 78%; for `Cc1ccc(/C(=N/O)NC2CC2)c(Oc2ccc3ccccc3c2)n1`, 16%; for `CCOc1cccc(-c2nc(CNCCc3cccc(OC)c3)co2)c1`, 8%.
Take `COCCN(/C(=N\O)c1ccc(C)nc1Oc1ccc(SC)c(C)c1)C(C)C`: the “% inhibition” value is 9%.
In the case of `CC(C)COc1ncccc1/C(=N/O)NC1CCN(Cc2ccccc2)C1` (stereo not given), the “% inhibition” value was -2%.
For `Cc1ccc(/C(=N/O)NCc2cc(F)cc(F)c2)c(Oc2cccc(F)c2)n1`, the “% inhibition” value is 28%.
In the case of `O/N=C(/c1ccc(Oc2cccc3c2CCCC3)nc1)N1CCSCC1`, the “% inhibition” value is on record as 21%.
On to `Cc1ccc(Oc2ncccc2/C(=N/O)N2CC=CCC2)c2c1CCC2`, for which the “% inhibition” value was 14%.
The value for `CSCCN/C(=N\O)c1ccc(C)nc1Oc1cccc(F)c1` was 12%; that for `CCOc1ccc(-c2nc(CN(C)CC#N)co2)cc1` was 4%.
Turning to `CCOc1ccccc1-c1nc(CN(CC)c2cccc3ccccc23)co1`, the “% inhibition” value is given as 4%.
`CC(C)(C)CN/C(=N\O)c1ccnc(Oc2cccc(F)c2)c1`: the “% inhibition” value amounted to 76%.
`Cc1cc(Oc2nc(C)ccc2/C(=N/O)N2CCN(c3ccccc3)CC2)cc(C(C)C)c1`: the “% inhibition” value came out at 5%.
On to `O/N=C(\NC1CCC1)c1ccnc(Oc2cc(Cl)ccc2Cl)c1`, for which the “% inhibition” value came to 95%.
Turning to `COc1ccc(-c2nc(CN3CCCCC3)co2)cc1`, the “% inhibition” value amounted to 4%.
On to `O/N=C(\NCc1cc(F)cc(F)c1)c1ccc(Oc2cccc(F)c2)nc1`, for which the “% inhibition” value is listed as 42%.
Turning to `CCc1ccc(Oc2ccc(/C(=N/O)N3CCSCC3)cn2)cc1`, the “% inhibition” value is recorded as 16%.
On to `CCN(CCNCc1coc(-c2ccccc2Br)n1)c1cccc(C)c1`, for which the “% inhibition” value is listed as -30%.
Take `CCN(Cc1ccccc1)Cc1coc(-c2cccc(F)c2)n1`: the “% inhibition” value is 14%.
As to `CCC(C)(C)N/C(=N\O)c1ccnc(Oc2cccc3ccc(C)nc23)c1`, the “% inhibition” value is on record as 51%.
For `COc1cc(-c2nc(Cn3cnc(C)c3)co2)cc(OC)c1OC` the value was -15%; for `Cc1ccc(-c2nc(CNC3CCN(Cc4ccccc4)C3)co2)cc1` (stereo not given), 17%.
Regarding `Cc1ccc(/C(=N/O)n2nc(C)cc2C)c(Oc2ccc3ccccc3c2)n1`, the “% inhibition” value came to 6%.
The value for `Cc1ccc(/C(=N/O)NCC2CC2)c(Oc2cccc3c2CCCC3)n1` was -5%; that for `Fc1ccc(-c2nc(CNC3CCCCC3)co2)cc1` was 8%.
`COc1ccc(Oc2nc(C)ccc2/C(=N/O)NCc2cccc(OC)c2)cc1`: the “% inhibition” value is listed as 25%.
The value for `O/N=C(\NCc1cccnc1)c1cccnc1OCc1ccccc1F` was 4%; that for `CSc1ccc(Oc2nc(C)ccc2/C(=N/O)NC2CC(C)CC(C)(C)C2)cc1` (stereo not given) was 10%; that for `CC(C)CN(C)Cc1coc(-c2ccccc2Cl)n1` was 1%.
In the case of `Cc1ccc2cccc(Oc3ccc(/C(=N/O)n4cccn4)cn3)c2n1`, the “% inhibition” value is recorded as 4%.
Consider `C=CCN1CCN(/C(=N\O)c2ccc(C)nc2Oc2ccc(C)cc2)CC1`, for which the “% inhibition” value is 30%.
`Cc1ccc(/C(=N/O)NCC(C)(C)C)c(Oc2cccc(F)c2)n1`: the “% inhibition” value is listed as 99%.
For `CCOc1ccccc1-c1nc(Cn2ncc3c2CCCC3)co1`, the “% inhibition” value worked out at 12%.
The value for `O/N=C(/c1ccnc(Oc2ccc(F)c(Cl)c2)c1)N1CC=CCC1` was 17%.

These data come from ChEMBL document CHEMBL1857833, “Screening and optimization of specific chemical series against human African Trypanosomiasis (HAT)”.
